Test [1] can be described thus: qHTS assay to identify small molecule agonists of the hypoxia (HIF-1) signaling pathway - cell viability counter screen (AID 1224844; calls by dose curve; further: nearly all actives have a fitted effect of over 50% in size). An outline of the steps: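 In this counter screen, HRE-bla ME-180 cell viability after 17 hrs of compound exposure at 37C was read by CellTiter-Glo luminescence, multiplexed with the beta-lactamase reporter measurement.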
Test [2] in a line: qHTS assay to identify small molecule agonists of H2AX (AID 1224845; active means well fitted activation curve with a large enough effect in the signal ratio in the repeat runs, not every such curve was filed as active; the % refers to the signal ratio). An outline of the steps:
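Wild-type CHO-K1 cells, plated overnight, exposed 3hr at 37C to 15 concentrations (0.76% DMSO final). Lysed, then HTRF anti-pH2AX (S139) cryptate and anti-H2AX-d2 antibodies, 24 hr room temperature; 665/620 nm emission read.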

Test [3] in a line: qHTS assay to identify small molecule agonists of the hypoxia (HIF-1) signaling pathway (AID 1224846; active means well fitted activation curve with a large enough effect in the signal ratio in the repeat runs, not every such curve was filed as active; the % refers to the signal ratio). An outline of the steps:
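ME-180 HRE-bla reporter cells; compounds in DMSO, 17 h at 37C; read-out beta-lactamase via CCF4-AM FRET.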
In general terms: In qHTS, concentration-response curves come from the screen itself.

A short description of test [4]: qHTS assay to identify small molecule agonists of H2AX - cell viability counter screen (AID 1224847; calls by dose curve; further: nearly all actives have a fitted effect of over 30% in size; further: potency means the concentration at half of the fitted maximal effect). An outline of the steps:
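Counter-screen for viability: CellTiter-Glo ATP luminescence read after 3 h compound treatment (15-point titration, 0.76% DMSO final) of CHO-K1 cells at 37C, with 30 min room-temperature reagent incubation.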

Test [5] is described as follows: qHTS assay to identify small molecule antagonists of the estrogen related receptor (ERR) signaling pathway from Tox21 library (AID 1224848). Further: nearly all actives have a fitted effect of over 50% in size. The method, boiled down: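 Compounds dissolved in DMSO are pin-transferred onto ERR reporter cells (2,000 per well) that have settled for 6 h at 37 C. Plates then incubate 18 h at 37 C before ONE-Glo luciferase reagent and a luminescence read 30 min later.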

Test [6] is described as follows: qHTS assay to identify small molecule agonists of the estrogen related receptor (ERR) signaling pathway from Tox21 library (AID 1224849; calls by dose curve; further: nearly all actives have a fitted effect of over 15% in size). The conditions noted are these: ERR reporter cell line, ONE-Glo luciferase, 18 h; at 92.4 µM (top of the series) unless noted. The method, boiled down:
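Luciferase activity in ERR pathway reporter cells served as the agonist readout; exposure lasted 18 h at 37 C, with ONE-Glo detection after 30 min at room temperature.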

Test [7] can be described thus: qHTS RealTime-Glo MT Cell Viability Assay in HepG2 cells - 24 hour (AID 1224867). Further: nearly all actives have a fitted effect of over 50% in size. An outline of the steps:
(§1)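 HepG2 cells (600/well) were dispensed with RealTime-Glo reagents, incubated 5 h at 37 °C, then treated with compounds in DMSO for up to 40 h. Nonlytic NanoLuc luminescence reflecting viable cells was read at each stated time point.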

The nature of test [8]: qHTS RealTime-Glo MT Cell Viability Assay in HEK293 cells - 32 hour (AID 1224868). Further: top concentration of the series differs between compounds; nearly all actives have a fitted effect of over 50% in size. The method, boiled down: (§2)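 HEK293 cells seeded with NanoLuc/prosubstrate reagent, rested 5 h at 37 C, then dosed and kept at 37 C up to 40 h. Nonlytic real-time luminescence from viable cells read at 0, 8, 16, 24, 32 and 40 h.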
Test [9] is described as follows: A CellTox Green Cytotoxicity Assay to monitor cytotoxicity in HEK293 cells - 0 hour (AID 1224869). Further: nearly all actives have a fitted effect of over 50% in size. An outline of the steps:
(§3)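 Real-time, in one plate: 600 HEK293 cells/well with dead-cell DNA dye, pinned compound after 5 h, 37 C incubation over 40 h; viable cells give no appreciable fluorescence.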

Test [10] is described as follows: qHTS RealTime-Glo MT Cell Viability Assay in HepG2 cells - 40 hour (AID 1224870). Further: nearly all actives have a fitted effect of over 50% in size. The method, boiled down:
(§4)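 HepG2 cells (600/well) mixed with RealTime-Glo MT reagent, settled 5 h at 37 C/5% CO2 before compound addition. Nonlytic NanoLuc luminescence from viable-cell prosubstrate reduction read repeatedly during 40 h treatment at 37 C.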

Test [11] can be described thus: A CellTox Green Cytotoxicity Assay to monitor cytotoxicity in HEK293 cells - 40 hour (AID 1224871). Further: nearly all actives have a fitted effect of over 45% in size. The method, boiled down:
as §3

Test [12] is described as follows: qHTS RealTime-Glo MT Cell Viability Assay in HEK293 cells - 16 hour (AID 1224872). An outline of the steps:
as §2

The nature of test [13]: qHTS RealTime-Glo MT Cell Viability Assay in HepG2 cells - 8 hour (AID 1224873). Further: nearly all actives have a fitted effect of over 55% in size. The method, boiled down:
as §4

Test [14] is described as follows: qHTS RealTime-Glo MT Cell Viability Assay in HEK293 cells - 40 hour (AID 1224874). Further: nearly all actives have a fitted effect of over 50% in size. The settings on record: RealTime-Glo luminescence; max response: stronger effect = lower value. An outline of the steps: (§5)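 Kinetic, non-lysing viability readout. Seed HEK293 (600/well) with reagent, incubate 5 h at 37 C/5% CO2, pin 23 nL compound in DMSO, incubate at 37 C, read luminescence at 0, 8, 16, 24, 32, 40 h.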

Test [15] in a line: A CellTox Green Cytotoxicity Assay to monitor cytotoxicity in HEK293 cells - 24 hour (AID 1224875). Further: nearly all actives have a fitted effect of over 45% in size. The method, boiled down: as §3
Test [16] can be described thus: qHTS RealTime-Glo MT Cell Viability Assay in HepG2 cells - 32 hour (AID 1224877). Further: nearly all actives have a fitted effect of over 55% in size. The method, boiled down:
as §1

The nature of test [17]: A CellTox Green Cytotoxicity Assay to monitor cytotoxicity in HepG2 cells - 16 hour (AID 1224876). Further: nearly all actives have a fitted effect of over 45% in size. The method, boiled down: (§6)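 Cytotoxicity was tracked as dead-cell DNA fluorescence in HepG2 cells treated with test compounds at 37 C; each time-point value comes from one kinetic series spanning 0, 8, 16, 24, 32 and 40 h.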
Test [18] in a line: A CellTox Green Cytotoxicity Assay to monitor cytotoxicity in HepG2 cells - 24 hour (AID 1224878). Further: nearly all actives have a fitted effect of over 45% in size. An outline of the steps: as §6
Test [19] in a line: A CellTox Green Cytotoxicity Assay to monitor cytotoxicity in HepG2 cells - 40 hour (AID 1224879). Further: nearly all actives have a fitted effect of over 40% in size. The method, boiled down: as §6
Test [20] is described as follows: qHTS RealTime-Glo MT Cell Viability Assay in HEK293 cells - 0 hour (AID 1224880). The method, boiled down: as §5

A number with no mark means an inactive call. Inconclusive results are not listed. Activity calls are given as the source filed them. Unless noted, the call rests on the fitted dose curve; in most records, active means well fitted curve in the direction sought with a large enough effect in the repeat runs; inconclusive means weak or mixed curves; inactive means no such curve, though single readings can be large; an effect the other way counts as inactive or inconclusive.
On the % scale 0 is the no-effect control and ±100 the full control effect.

`C#CC1(O)CCCCC1`: the Potency result in test [1], in [2], in test [3], in test [4], in test [5] and in test [7] was “inactive” each time. Also, the Potency result in test [8], in test [9], in [10], in test [11], in [12] and in test [13] was “inactive” in each case. The Potency entry in [15] and in test [16] was “inactive” throughout. The activity change, positive = activation in [6] was 1.06%. Moreover, the max response in test [14] is 19.4%.

Regarding `CNN`, the Potency entry in [1], in [2], in test [3], in test [4], in test [7] and in [8] was “inactive” in each case. For the same molecule, the Potency entry in test [9], in test [10], in test [11], in test [12], in test [13] and in test [15] was “inactive” throughout. Besides, the Potency entry in [17], in [16], in [18], in test [19] and in test [20] was “inactive” in each case. For the same molecule, the max response in test [14] is 9.14%.

On to `O=S(=O)(O)F`, for which the Potency result in test [1], in [2], in test [3], in test [4], in test [7] and in test [8] was “inactive” each time. Also, the Potency result in test [9], in [10], in [11], in test [12], in test [13] and in [15] was “inactive” each time. Also, the Potency entry in test [17], in test [16], in test [18], in test [19] and in test [20] was “inactive” each time. The max response in test [14] was 6.96%.

Turning to `Oc1ccc(Cl)c(Cl)c1`, the Potency result in [1], in test [2], in [3], in test [5], in [7] and in test [9] was “inactive” throughout. Also, the Potency result in test [10], in test [11], in [12], in test [13], in [15] and in [17] was “inactive” throughout. Further, the Potency result in test [18] and in test [19] was “inactive” throughout. Further, in test [4], the Potency is 49.7 µM (active). The activity change, positive = activation in test [6] was -11.7%. In test [14], the max response was -18.2%.

With `ClC(Cl)C(Cl)(Cl)Cl`, the Potency result in test [1], in test [2], in [3], in [4], in [7] and in test [8] was “inactive” each time. Further, the Potency entry in test [9], in test [10], in test [11], in [12], in [13] and in test [15] was “inactive” in each case. In addition, the Potency result in test [17], in test [16], in test [18] and in test [19] was “inactive” in each case. Also, the max response in test [14] is 0.191%.

Take `[Cl-].[Cl-].[Cl-].[Yb+3]`: the Potency result in test [1], in test [2], in test [3], in test [4], in test [7] and in test [8] was “inactive” each time. Further, the Potency result in [9], in test [10], in [11], in [12], in test [13] and in test [15] was “inactive” each time. Further, the Potency result in [17], in test [16], in [18], in test [19] and in [20] was “inactive” in each case. In test [14], the max response was 28.3%.

With `Cc1ccccc1OP(=O)(Oc1ccccc1C)Oc1ccccc1C`, the Potency result in test [1], in test [2], in [3], in [7], in test [9] and in [10] was “inactive” throughout. Moreover, the Potency result in [11], in test [12], in [13], in test [17], in test [16] and in test [18] was “inactive” throughout. In addition, the Potency result in test [19] and in test [20] was “inactive” each time. In test [4], the Potency is 90.1 µM (active). For the same molecule, in test [6], the activity change, positive = activation was -4.53%.

The values above are taken from PubChem BioAssay (Tox21).
